Screening results (PubChem)
Hits are enriched below; roughly 1.4% of the tested compounds scored in any of these assays.
DUSP3 inh: DUSP3 (human) phosphatase inhibition | P51452 | recombinant VHR phosphatase, pNPP absorbance | inhibition, % at 13.3 µM | hit rate 0.52% among 290,000; in the data active = inhibition above about 50%
Target sequence (P51452 whole entry, looked up): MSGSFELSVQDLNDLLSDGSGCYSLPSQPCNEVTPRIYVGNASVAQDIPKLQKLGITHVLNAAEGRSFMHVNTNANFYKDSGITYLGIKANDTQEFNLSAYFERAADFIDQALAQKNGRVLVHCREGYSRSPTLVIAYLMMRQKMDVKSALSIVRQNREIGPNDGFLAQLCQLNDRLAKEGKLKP
PrPC surface inh: reduces human prion protein on the cell surface; P04156; cell surface PrPC, TR-FRET read-out; inhibition, % at 13.8 µM; hit rate 0.43% among 370,000; in the data active = inhibition above about 24%; also: 0% = median of the test wells and 100% = reference compound wells
Sa ugtP lethal: growth inhibition of S. aureus ugtP deletion strain; hit rate 0.54% among 330,000; S. aureus RN4220 ugtP deletion, OD600 growth, 16 h; growth inhibition, % (no concentration beside the values); AID 1259309; in the data active = growth inhibition above about 68%;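 also: plate controls were untreated wells for no effect and antibiotic for full effect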
3CLpro inhibitor: SARS-CoV 3CLpro protease inhibition; inhibition, % at 6 µM; hit rate 0.14% among 290,000; AID 1706; P0C6X7; recombinant SARS-CoV 3CLpro, quenched FRET peptide cleavage; in the data active = inhibition above about 12%
BJeLR lethal: kills HRASV12-expressing BJeLR cells | BJeLR (HRASV12) viability, CellTiter-Glo ATP luminescence, 48 h | inhibition, % (concentration not given with the values) | hit rate 0.17% among 300,000 | AID 1554; in the data active = inhibition above about 50%
Sa RN4220 lethal: kills Staphylococcus aureus RN4220; hit rate 0.33% among 330,000; inhibition, % (concentration not given with the values); S. aureus RN4220 growth, OD600, 16 h; in the data active = inhibition above about 85%;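 also: plate controls were untreated cells for no effect and reference antibiotic for full effect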
* = called active by the depositor; · = not tested or not shown.

SMILES | DUSP3 inh | PrPC surface inh | Sa ugtP lethal | 3CLpro inhibitor | BJeLR lethal | Sa RN4220 lethal
CCCCN1C(=N)N(C(CCC)CN2CCCC2CN2C(N)=NCC2Cc2ccccc2)CC1Cc1ccccc1 (centres undefined) | · | · | 98* | · | · | 82
Cc1ccc(S(=O)(=O)Nc2ccc3c(c2)C(=O)N(C(C)CO)CC(C)C(CN(C)Cc2ccc(-c4ccccc4)cc2)O3)cc1 (centres undefined) | · | · | -16 | · | · | 1
S=C(Nc1ccc(N2CCOCC2)cc1)Nc1ccc2nc(-c3ccco3)c(-c3ccco3)nc2c1 | 50* | -22 | -13 | -1 | 8 | 10
Cc1ccc(NC(=O)c2ccccc2)cc1 | 30 | -8 | 6 | 0 | 0 | 4
Cc1ccc(CN2C(CC3CCCCC3)COCCS2(=O)=O)cc1 (centres undefined) | · | · | 15 | · | · | 6
CC(=O)c1ccc(C(=O)N2CCC(CO)(Cc3cccc(C(F)(F)F)c3)CC2)cc1 | 53* | -11 | 3 | 1 | 4 | 2
Cc1[nH]c2ccc(C(=O)NCCCN3CCCCC3)cc2c1C | 57* | 2 | -1 | -1 | 5 | -1
O=C(Nc1ccc(Cl)c(Cl)c1)c1cccc(S(=O)(=O)NCc2cccnc2)c1 | 8 | 14 | 90 | 0 | 5 | 100*
CC(NC(=O)c1nc[nH]c1C(=O)NC(CCCCN)C(=O)OC(C)(C)C)C(=O)OC(C)(C)C (centres undefined) | · | · | 4 | · | · | 3
C=C1C(=O)OC2CC1C(O)CC(C)=CCCC(C)=CC(O)CC2C (centres undefined) | · | 33* | · | · | · | ·
CCc1ccc(NC(=O)COC(=O)CCc2nc3cc(S(=O)(=O)N(CC)CC)ccc3n2C)cc1 | 13 | 4 | 7 | 2 | 9 | -1
C=CS(=O)(=O)N(Cc1ccccc1Br)C(CO)Cc1ccccc1 (centres undefined) | · | · | 9 | · | · | 17
CC=CC1=CC(=O)CC(c2ccc(Cl)cc2)C1 (centres undefined) | · | · | 3 | · | · | 3
O=C1c2cccc3cccc(c23)C(=O)N1CCN1CCN(C(=S)Nc2ccccc2)CC1 | 4 | -36 | 98* | 4 | 2 | 93*
COc1ccc2c(c1)C(C)=CC(C)(C)N2S(=O)(=O)c1ccc(Br)cc1 | 15 | 17 | 86* | -1 | 49 | -2
Cn1ccnc1C(=O)c1cc(SCC(=O)NC2CC2)nc2ccccc12 | 14 | -3 | -2 | -3 | -3 | 2
CCCCCCCCn1ccc(=N)cc1 | 1 | 7 | 14 | 2 | 21 | 4
Cc1ccccc1OCC(=O)ON=C(N)Cc1ccc(Cl)cc1 | · | · | 2 | · | · | 4
Cc1ccc(/C=C2\SC(=S)N(CCCC(=O)N3CCOCC3)C2=O)cc1 | 20 | -3 | 6 | 2 | 89* | 1
O=C1C(=Cc2cccnc2)Sc2ccccc21 | · | · | -7 | · | · | 20
O=C(C[n+]1cc(-c2ccc(Cl)c(Cl)c2)n2c1CCC2)N1c2ccccc2Sc2ccccc21 | -10 | 0 | 101* | 1 | -6 | 100*
C=CCC(CC(=O)NC(CO)Cc1ccccc1)C(=O)NCCOC(=O)C(CC=C)Cc1ccc(F)cc1 (centres undefined) | · | · | -6 | · | · | 3
O=[N+]([O-])/C=C/c1c(OCc2ccccc2)ccc2ccccc12 | -2 | · | · | 3 | 81* | ·
COc1ccc(C(C(=O)NC2CCCCC2)N(C(=O)CCl)c2ccc(C)cc2)cc1 (centres undefined) | -4 | 6 | 1 | 5 | 135* | 7
Cc1ccc(C(=O)c2c(C)oc3c2C(=O)C(=O)c2ccccc2-3)cc1 | 9 | · | 93* | 1 | -5 | 109*
SMILES | DUSP3 inh | PrPC surface inh | Sa ugtP lethal | 3CLpro inhibitor | BJeLR lethal | Sa RN4220 lethal
COC(=O)C1=C(c2ccc(C(C)=O)cc2)CC2CCC1N2C(=O)NCCNC(C)=O (centres undefined) | · | · | -1 | · | · | 4
O=C(Nc1ccc(-n2cnnn2)cc1)C1CCCCC1 | 52* | 0 | -9 | 0 | 1 | -16
CCCN(CCC)c1nc(-c2ccccn2)nc2ccccc12 | -15 | 3 | 100* | -5 | 13 | 99*
CCCN1C=CC(=C2C(=O)c3ccccc3C2=O)C=C1 | -8 | -44 | 0 | -5 | 68* | 4
Cn1cc(C(=O)N/N=C/c2ccc([N+](=O)[O-])cc2)c2ccccc21 | 0 | 2 | · | 3 | 13 | ·
COc1ccc(C(=O)/C=C2\Sc3ccccc3N2C)cc1 | 36 | -11 | 7 | 3 | 11 | 7
COC(=O)C1=C(c2ccc(F)cc2OCc2ccccc2)CC2CCC1N2C(=O)N1CCOCC1 (centres undefined) | · | · | 4 | · | · | 3
CCOC(=O)[C@]12Cc3ccc(C)cc3[C@H]1N(C1CCCCC1)C(=O)c1cc(OC)ccc12 | · | 36* | · | · | · | ·
COC(=O)C1CC2CCC(O)CC2N1Cc1ccc(N2CCN(C)CC2)cc1 (centres undefined) | · | · | 2 | · | · | 7
COc1ccccc1Oc1ccc(NC=CC(=O)C(C)(C)C)cc1 | · | · | -3 | · | · | 6
O=C1C=C(c2cccc(Cl)c2O)CC(c2ccc(F)cc2)C1 (centres undefined) | · | · | 5 | · | · | 10
CCN1C(=O)C2C(c3ccc(-c4ccc(F)cc4)c(OC)c3)N3CCC[C@@]3(C(=O)OC)C2C1=O (some centres undefined) | · | · | 3 | · | · | -2
COC(=O)c1ccc(C=Cc2c(-c3ccc(OC)cc3)sc3ccccc23)cc1 | · | · | 37 | · | · | -9
CCCCNC(=O)c1sc(=S)n2c1[nH]c(=O)c1ccccc12 | 20 | -5 | 82* | 6 | -7 | 74
Cc1ccc2nc(-c3cccnc3)cc(C(=O)Nc3ccc(F)cc3C)c2c1 | 53* | 5 | -1 | 4 | -6 | 0
Cc1cc(C)cc(-n2nnn(C3CC(=NNC(N)=S)C4OCC3O4)c2=S)c1 (centres undefined) | · | · | 7 | · | · | 0
Clc1ccc(OCCCNCc2ccccc2)c2ccccc12 | -12 | 3 | 95* | 0 | -4 | 100*
Cc1cccc(C(N)=NOC(=O)Cc2ccccc2)c1 | · | · | -2 | · | · | 2
CC1CCCCCCCCC(=O)OCCN(C(=O)OC(C)(C)C)C(C)CCCCCCCCC(=O)OCCN(C(=O)OC(C)(C)C)C(C)CCCCCCCCC(=O)OCCN(C(=O)OC(C)(C)C)C(C)CCCCCCCCC(=O)OCCN1C(=O)OC(C)(C)C (centres undefined) | · | · | 0 | · | · | 10
Cc1ccc(CN=C2Nc3ccccc3CS2)cc1 | 29 | 7 | 82* | 2 | -1 | 41
CCOC(=O)C1C2COc3ccccc3C2N2C(=O)N(c3ccc(F)cc3)C(=O)[C@@]12C (some centres undefined) | · | · | -1 | · | · | 7
COc1ccc(OCC(O)Cn2cnc(-c3ccc(Br)cc3)c2)cc1 (centres undefined) | 9 | -3 | 9 | -4 | 13 | 10
O=C(NCCc1ccccc1)c1ccc2c(=O)[nH]c3c(C(=O)NCC4CCCO4)sc(=S)n3c2c1 (centres undefined) | 1 | 0 | · | 2 | -21 | ·
O=[N+]([O-])c1c(NCCCO)cc(Sc2nc3ccccc3s2)c2nonc12 | 2 | · | 101* | 3 | -3 | 87*
CCOc1ccc2nc(SCC(=O)NC3CCCCC3)[nH]c2c1 | -17 | 13 | -4 | 4 | -5 | 5
